Here are results for 22 compounds from PubChem BioAssay.

Assay [1] concerns XIP peptide (Xip251-270) binding. The assay can be described thus: small-molecule binders of XIP peptide, primary screen, biochemical, small-molecule microarray, fluorescence 635/667 nm, 0.1 µg/mL protein (AID 1182). The settings on record: fluorescent protein binding, 635 nm, higher = more signal, called active from +8 up or from −8 down.
The subject of assay [2] is XIP peptide (Xip251-270). The assay can be described thus: small-molecule binders of XIP peptide, primary screen, biochemical, small-molecule microarray, fluorescence 635/667 nm, 0.5 µg/mL protein (AID 1183). The settings on record: small-molecule microarray binding, fluorescence 635 nm; higher = more signal.
Assay [3] is described as follows: Plasmodium falciparum growth inhibition, primary screen, strain 3D7, DAPI fluorescence, 100 nL (AID 1184).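 Also: parasites grown inside human red blood cells in medium with human serum.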 The note with it: P. falciparum 3D7 growth, 3 d, higher = more signal.
Assay [4] concerns the target Homeobox protein Hox-A13 (Mus musculus) (UniProt Q62424). The assay can be described thus: inhibitors of HoxA13-DNA binding, primary screen, biochemical, fluorescence polarization, labeled oligonucleotide (AID 1185). The settings on record: 15 min, higher = more signal, called active from +8 up or from −8 down. In general terms: Polarisation of emitted light reports the rotation of a fluorescent probe.

Assay [5] in a line: inhibitors of hydroxyurea-induced Chk1 phosphorylation, primary screen, imaging, HeLa, phospho-Chk1 antibody, percent positive cells (AID 1186). The note with it: hydroxyurea-induced phospho-Chk1 immunofluorescence imaging, higher = more signal.
The nature of assay [6]: inhibitors of hydroxyurea-induced Chk1 phosphorylation, primary screen, imaging, HeLa, phospho-Chk1 nuclear intensity (AID 1187). The settings on record: hydroxyurea-induced phospho-Chk1 immunofluorescence imaging, higher = more signal.

Active and inactive are the calls of the source. Unless noted, no rule for the calls is given here.

Chain of Homeobox protein Hox-A13 (Mus musculus) (Q62424 whole entry, looked up): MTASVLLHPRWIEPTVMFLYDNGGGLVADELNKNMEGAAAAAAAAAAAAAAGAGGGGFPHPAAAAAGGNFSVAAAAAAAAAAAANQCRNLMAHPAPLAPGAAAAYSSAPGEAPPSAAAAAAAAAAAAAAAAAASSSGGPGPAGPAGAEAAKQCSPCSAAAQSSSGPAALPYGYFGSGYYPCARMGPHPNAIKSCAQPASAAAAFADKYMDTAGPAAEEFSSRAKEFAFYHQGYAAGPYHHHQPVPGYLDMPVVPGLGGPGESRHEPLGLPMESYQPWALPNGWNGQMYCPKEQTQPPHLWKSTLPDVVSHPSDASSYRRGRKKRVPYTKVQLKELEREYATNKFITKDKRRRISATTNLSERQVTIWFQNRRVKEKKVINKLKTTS

In the case of `CN1C(=O)C2C=CC(C(O)c3cccc4ccccc34)N(NC(=O)OC(C)(C)C)C2C1=O` (configuration not stated), the composite z-score in assay [1] was 0.704 (inactive); in assay [2] it was 0.586. Moreover, the z-score is 0.99 in assay [3], -3.88 (inactive) in assay [4], 0.326 (inactive) in assay [5] and -0.397 (inactive) in assay [6].
For the compound `COCCOC(=O)N1C(=O)[C@@]2(c3ccccc31)[C@H](c1ccccc1OCCO)N1[C@H](c3ccccc3)[C@H](c3ccccc3)OC(=O)[C@H]1[C@@H]2C(=O)N1CCc2cc(OC)c(OC)cc2C1`, the composite z-score in assay [1] is 0.159 (inactive); in assay [2] it was 0.84. Further, the z-score was -2.46 in assay [3], -2.43 (inactive) in assay [4], -0.453 (inactive) in assay [5] and -0.193 (inactive) in assay [6].
`CC(C)CCC[C@@H](C)[C@H]1CC[C@@]2(C)C3=C(CC[C@]12C)[C@@]1(C)CC[C@H](OC(=O)c2ccc(N)cc2)C(C)(C)C1CC3` (some centres not stated): the values for the composite z-score in assay [1] and in assay [2] were 0.141 (inactive) and 0.132, respectively. Moreover, the z-score in assay [3] is 0.0753; in assay [4] it was -1.09 (inactive); in assay [5] it was -0.516 (inactive); in assay [6] it was -0.736 (inactive).
Turning to `CN1C(=O)C2C=CC(C(O)C3CCCCC3)N(N(c3ccccc3)c3ccccc3)C2C1=O` (configuration not stated), the composite z-score in assay [1] was -0.119 (inactive); in assay [2] it was 0.63. Also, the z-score in assay [3] is 0.721; in assay [4], -4.01 (inactive); in assay [5], 0.74 (inactive); in assay [6], -0.024 (inactive).
With `[N-]=[N+]=Nc1ccccc1[C@@H]1OC(c2ccc(OCCCO)cc2)=N[C@]1(CCS(=O)(=O)c1ccccc1)C(=O)NCc1ccccc1`, the composite z-score was 1.44 (inactive) in assay [1] and 0.629 in assay [2]. Besides, the z-score was -2.27 in assay [3], -1.05 (inactive) in assay [4], -0.228 (inactive) in assay [5] and -0.184 (inactive) in assay [6].
As to `O=C(C=C(CC(O)c1cccc(Cl)c1)OCCF)OCCF` (configuration not stated), the composite z-score in assay [1] is 0.0562 (inactive); in assay [2], -1.21. Moreover, the z-score in assay [3] is 0.186; in assay [4], -1.34 (inactive); in assay [5] it was -0.608 (inactive); in assay [6], -0.48 (inactive).
Consider `C[C@H]1NC(=O)C([C@@H](C)OCc2ccccc2)NC(=O)[C@@]23C(=O)N[C@@H](Cc4ccccc4)C2[C@H](C)[C@@]2(C)O[C@H]2C3/C=C/CC/C=C/CNC1=O` (some centres not stated), for which the values for the composite z-score in assay [1] and in assay [2] were 0.249 (inactive) and -0.764, respectively. Further, the z-score is -2.74 in assay [3], -6.35 (inactive) in assay [4], -0.295 (inactive) in assay [5] and 0.3 (inactive) in assay [6].
For `CCCC=C(CCC)[C@@H](NS(=O)(=O)c1ccccc1)c1ccc(C(F)(F)F)cc1`, the composite z-score in assay [1] is -0.363 (inactive); in assay [2], 0.528. The z-score was 0.118 in assay [3], -1.19 (inactive) in assay [4], -0.147 (inactive) in assay [5] and -0.423 (inactive) in assay [6].
Take `O=C1C[C@@](C(=O)O)(c2ccc([N+](=O)[O-])cc2)[C@@H](c2ccc(CO)cc2)N1CC12CC3CC(CC(C3)C1)C2`: the composite z-score in assay [1] is 0.312 (inactive); in assay [2], 0.748. Further, the z-score in assay [3] was -0.626; in assay [4], -3.96 (inactive); in assay [5], -0.226 (inactive); in assay [6], -0.715 (inactive).
For `O=C1O[C@H](c2ccccc2)[C@H](c2ccccc2)N2[C@H]1[C@@H](C(=O)N1CCN(c3ncccn3)CC1)[C@]1(C(=O)Nc3ccc(C#CCCO)cc31)[C@H]2c1ccccc1OCCO`, the figures for the composite z-score in assay [1] and in assay [2] were 0.439 (inactive) and 0.808, respectively. Further, the z-score in assay [3] was -2.19; in assay [4] it was -1.29 (inactive); in assay [5], -0.329 (inactive); in assay [6] it was -0.529 (inactive).
Take `[N-]=[N+]=Nc1ccccc1[C@H]1OC(c2ccc(OCCCO)cc2)=N[C@@]1(Cc1ccccc1)C(=O)NCc1ccccc1`: the composite z-score is 1.39 (inactive) in assay [1] and 0.596 in assay [2]. For the same compound, the z-score in assay [3] is -2.24; in assay [4] it was -2.71 (inactive); in assay [5] it was -0.684 (inactive); in assay [6] it was -0.5 (inactive).
For `[N-]=[N+]=Nc1ccccc1C[C@]1(C(=O)NCCN2CCOCC2)N=C(c2ccc(OCCCO)cc2)O[C@H]1c1ccccc1N=[N+]=[N-]`, the composite z-score in assay [1] was 1.24 (inactive); in assay [2], 0.682. Further, the z-score in assay [3] was -2.21; in assay [4] it was -3.22 (inactive); in assay [5] it was -1.3 (inactive); in assay [6], -2.17 (inactive).
Regarding `CC(C)(C)OC(=O)CC[C@]1(C(=O)N2CCCCC2)N=C(c2ccc(OCCCO)cc2)O[C@H]1c1ccccc1CN=[N+]=[N-]`, the composite z-score in assay [1] is 1.25 (inactive); in assay [2] it was 0.855. In addition, the z-score in assay [3] is -2.26; in assay [4] it was -2.91 (inactive); in assay [5], -0.692 (inactive); in assay [6] it was -0.917 (inactive).
Consider `O=c1c2ccc(Br)cc2nc(-c2ccccc2)n1Cc1cccc(O)c1`, for which the composite z-score in assay [1] was 0.0521 (inactive); in assay [2], 0.748. Also, the z-score in assay [3] is -0.772; in assay [4] it was -3.01 (inactive); in assay [5], -0.005 (inactive); in assay [6] it was -0.24 (inactive).
As for `CC(C)C[C@@H]1NC(=O)[C@@H]2C[C@H](C(=O)NCCCC[N+](C)(C)C)[C@H](c3cccc(OCCO)c3)N2C1=O`, the results for the composite z-score in assay [1] and in assay [2] were 0.974 (inactive) and 0.0734, respectively. Besides, the z-score was 0.0751 in assay [3], -3.05 (inactive) in assay [4], -0.366 (inactive) in assay [5] and -0.333 (inactive) in assay [6].
For `CC(C)(C)OC(=O)CC[C@@]1(C(=O)N2CCCCC2)N=C(c2ccc(OCCCO)cc2)O[C@@H]1c1ccccc1N=[N+]=[N-]`, the composite z-score is 0.416 (inactive) in assay [1] and 0.83 in assay [2]. Besides, the z-score in assay [3] is -2.08; in assay [4], -3.63 (inactive); in assay [5] it was -0.184 (inactive); in assay [6], -0.414 (inactive).
For the compound `CC(C)C(CO)N1C(=O)[C@@H]2[C@H]3C(=O)OCC=C[C@H]3OC23C=CCN(CCN2CCOCC2)C(=O)[C@@H]13` (some centres not stated), the composite z-score was 0.708 (inactive) in assay [1] and 0.3 in assay [2]. Besides, the z-score in assay [3] is -0.0296; in assay [4], -4.54 (inactive); in assay [5] it was 0.318 (inactive); in assay [6], 0.436 (inactive).
With `COC(=O)[C@@]1(Cc2ccc(OC)cc2)[C@H]2c3cc(C(=O)N(C)C)n(Cc4cc(C)n(C)n4)c3C[C@H]2CN1C(=O)c1ccccc1`, the composite z-score in assay [1] is 0.254 (inactive); in assay [2], 0.762. Further, the z-score in assay [3] was -1.63; in assay [4], -5.1 (inactive); in assay [5], 0.53 (inactive); in assay [6], 0.263 (inactive).
With `COc1ccc([Si](C)(C)[C@@H]2[C@@H](CCO)O[C@]3(C(=O)N(Cc4ccccc4)c4ccc(N5C(=O)COc6ccccc65)cc43)[C@H]2C)cc1`, the composite z-score in assay [1] is -0.234 (inactive); in assay [2], 0.667. The z-score was -2.82 in assay [3], -1.89 (inactive) in assay [4], -1.26 (inactive) in assay [5] and -1.47 (inactive) in assay [6].
On to `C=CCC(OC(C)=O)[C@@H]1[C@@H](N(Cc2ccc(-c3ccccc3)cc2)C(=O)c2cccc3ccccc23)c2cc(OCCCO)ccc2N1C(=O)c1ccc2ccccc2n1` (some centres not stated), for which the composite z-score was -0.0607 (inactive) in assay [1] and 0.328 in assay [2]. Further, the z-score was -0.714 in assay [3], -1.42 (inactive) in assay [4], -0.606 (inactive) in assay [5] and -0.368 (inactive) in assay [6].
As to `O=C1NC(=O)C2C1C=CC(C(O)c1ccc3c(c1)OCO3)N2Nc1ccc(Cl)cc1Cl` (configuration not stated), the composite z-score was 2.16 (inactive) in assay [1] and 0.726 in assay [2]. Moreover, the z-score in assay [3] was 0.576; in assay [4] it was -5.9 (inactive); in assay [5], 0.629 (inactive); in assay [6], 0.417 (inactive).
As for `O=C1C[C@@](C(=O)NCc2ccccc2)(c2ccc([N+](=O)[O-])cc2)[C@@H](c2ccc(CO)cc2I)N1C1CCCCC1`, the composite z-score is 0.193 (inactive) in assay [1] and 0.676 in assay [2]. Further, the z-score in assay [3] was -1.45; in assay [4] it was -3.45 (inactive); in assay [5] it was 0.173 (inactive); in assay [6], 0.408 (inactive).
